Measurements published in ChEMBL document CHEMBL4513216, “Probing the Open Global Health Chemical Diversity Library for Multistage-Active Starting Points for Next-Generation Antimalarials” (ACS Infect Dis, 2020).
The whole screen tested about 68,000 compounds, of which about 2,700 (4%) showed an effect of 50% or more. This is one part of a sample in which strong results are shown more often than they occur.

Tested on: Plasmodium berghei
Experiment: Screen against P. berghei liver stage (PbLuc), transformed with Luciferase, at 2uM
Assay type: functional, HepG2
Conditions: tested at 2 uM

SMILES | INHIBITION [%]
CC(=O)N(C)CC(=O)NCC1(c2cccc(C)c2)CCCC1 | 54.29
COc1cc(N2CCC(c3nccn3Cc3ccccc3)CC2)ncn1 | -2.99
COc1ccc(C(=O)N2CCN(c3cc(CCN)nc(C)n3)CC2)cc1 | -10.41
CCS(=O)(=O)c1ccc(N2CCC(N)CC2)cc1 | 67.9
CCC(NC(=O)c1ccc2[nH]ccc2c1)C(=O)N1CCOCC1 (stereo not given) | 5.98
Cc1noc(C)c1S(=O)(=O)NC(=O)COc1ccc(C(C)C)cc1 | 19.71
COc1cccc2c1OCC(CNC(=O)Cc1csc(C(C)=O)c1)C2 (stereo not given) | 19.13
Cc1ccc(-c2nc(CN3CCN(S(=O)(=O)N(C)C)CC3)cs2)o1 | 53.12
Cc1cn2c(n1)CCC(NC(=O)CCOc1cccc(F)c1)C2 (stereo not given) | -34.22
O=C(c1c[nH]c(=O)c(Cl)c1)N1CCc2ccccc2C1 | -15.11
COc1ccc2c(c1)sc(=NC(=O)CSCC(=O)Nc1nccs1)n2C | 54.16
CCn1c(CC2CCN(C(=O)C3CCOC3)CC2)nn(C)c1=O (stereo not given) | -47.18
Cc1ccccc1OCCC(=O)N1CCCC(n2cncn2)C1 (stereo not given) | 2.08
Cc1n[nH]c2c1C(c1ccc(Cl)cc1)SCC(=O)N2 (stereo not given) | 47.85
Cc1cc(Cc2ccccc2F)cc(C2CCCNC2)n1 (stereo not given) | 4.91
O=C1Nc2ccccc2CNC12CCN(CC1CC1)CC2 | 58.42
O=C(c1ccoc1)N1CCCC2(CCC(=O)N2Cc2ccncc2)C1 (stereo not given) | 3.56
CCc1nc(CN(C)c2nccc(N3CCCC(O)C3)n2)no1 (stereo not given) | 11.38
CCN(CC)[C@@H]1CN(Cc2nccn2C)[C@@H]2CCCO[C@H]12 | -3.53
Cc1cn2c(n1)CCC(NC(=O)CCn1cncn1)C2 (stereo not given) | 19.64
COc1ccccc1C(=O)N1CCN(C(=O)CCn2ccnc2)CC1 | 51.4
Cc1ccnc(NC(=O)C2CCCO2)c1 (stereo not given) | 23.39

SMILES | INHIBITION [%]
Cc1ccc(CNC(=O)NC2CCCN(c3ncccn3)C2)n1C (stereo not given) | 30.83
Cc1cccc(COC[C@@H]2CC[C@H]3[C@H](CCN3Cc3ccco3)O2)n1 | 2.39
Cn1nc(Cn2cccn2)c2c1CN(Cc1ccoc1)C2 | 15.34
CC(C)CNC(=O)C1=NOC2(CCN(Cc3ccc(C(C)C)cc3)C2)C1 (stereo not given) | 32.09
O=C(NCCc1ccncc1)c1ccc(N2CCOCC2)cc1 | 68.9
COCC1Cn2nnc(-c3cnn(C)c3)c2CN1Cc1ccc(C)s1 (stereo not given) | 52.77
CCn1cnnc1CNC(=O)N1CCN(c2nccs2)CC1 | 17.31
CN1CCN(C)C2(CCN(Cc3ccsc3)CC2)C1=O | 59.5
Cc1nc(-c2ccccc2)n(CC(=O)NCC(C)C)n1 | 26.4
CC(=O)N1CCC(CCNC(C)c2cc(F)cc(F)c2)CC1 (stereo not given) | 14.63
CN(Cc1noc(C2CC2)n1)C1CCN(CCn2cccn2)C1 (stereo not given) | 10.1
Cc1ccc(N2CCC(C(=O)O)(n3ccc(C(C)C)n3)CC2)nn1 | -12.36
COCC(=O)N[C@H]1C[C@@H](Cc2cc(CN3CCOCC3)on2)C1(C)C | 19.39
COCc1cncc2c1CCN(C(=O)c1ccoc1C)C2 | 34.02
CCC1CN(Cc2nnc(C3CC3)o2)CCN1CCOC (stereo not given) | 66.64
COC(=O)[C@@H]1C[C@H](NC(=O)c2cc(=O)[nH]c3ccc(C)cc23)CN1C | 76.07
CS(=O)(=O)CC1(CNc2ccc(C#N)c(C(F)(F)F)c2)CC1 | 39.25
O=C(CCNS(=O)(=O)c1ccc(Cl)cc1)NCc1ccoc1 | -29.08
CCc1n[nH]c(C2CN(C(=O)c3ccc4c(c3)COC4)CCO2)n1 (stereo not given) | -0.99
NC(=O)C1CCCN1Cc1cccc(NC(=O)c2cc(Cl)cc(Cl)c2)c1 (stereo not given) | 3.14
Cc1cccc(-c2nc(CN3CC(n4nc(C)cc4C)C3)no2)c1 | 51.31
N#Cc1ccc(CNc2ncc(C#N)cc2Cl)cc1 | 51.88

SMILES | INHIBITION [%]
Cc1nn2cc(CCNC(=O)c3cc(C(C)C)nn3C)nc2s1 | -8.8
CCNC(=O)C(C)Oc1ccc(N(C)S(C)(=O)=O)cc1 (stereo not given) | 33.26
Cc1nc(C)n(CC2CCCN2CC(=O)Nc2ccncc2)n1 (stereo not given) | -40.36
CCN(CC(F)(F)F)C(=O)C1CCCN(Cc2nc(C)c(C)o2)C1 (stereo not given) | 35.46
O=C1N(CCc2ccccc2)CCCC12CCN(C(CO)CO)C2 (stereo not given) | 57.92
CCc1cnc(NCC(c2ccncc2)N2CCOCC2)nc1 (stereo not given) | 0.12
CC(NC(=O)CCn1cccn1)c1cccs1 (stereo not given) | -38.35
O=C(CCCOc1ccccc1F)Nc1cc[nH]n1 | -9.47
COCC1CC2(CCN(C(=O)c3ccccc3C)CC2)CN1C(C)C (stereo not given) | 24.86
C1CC(CN2CCc3c(nnn3CC3CC3)C2COCC2CC2)C1 (stereo not given) | -38.23
Cc1cccc(C(=O)N2CCCCC2c2nc3cc(F)ccc3[nH]2)n1 (stereo not given) | 65.04
Cc1cc(C[S+]([O-])CC(=O)NCc2ccccc2)no1 (stereo not given) | -15.28
CCOCC1CN(Cc2ccco2)Cc2nccn2C1 (stereo not given) | -7.76
CN(C)c1ccc(C(=O)N2CCN(Cc3cscn3)CC2)cn1 | 19.18
CN(Cc1ccc([S+](C)[O-])cc1)c1ccc(C(F)(F)F)cn1 (stereo not given) | 48.21
O=C(C1=CCCC1)N1CC[C@]2(C[C@H](OCc3cccnc3)CO2)C1 | -8.81
CN(C)c1nc(N)nc(CN2CCCC2c2cccs2)n1 (stereo not given) | -43.18
O=c1[nH]c(-c2ccc(F)c(F)c2)nc2c1CCNC2 | -18.12
[O-][S+](CCN1CCc2[nH]nc(C(F)(F)F)c2C1)c1ccccc1 (stereo not given) | -62.71
CC(C)OCc1ccccc1CNC(=O)C(C)(C)C | -26.08
COc1ccccc1C1(C(=O)N2CCN(CC(C)O)CC2)CC1 (stereo not given) | 58.53
